Sfp PPTase inh = qHTS Assay for Inhibitors of Bacillus subtilis Sfp phosphopantetheinyl transferase (PPTase); Biochemical Sfp PPTase activity, qHTS; Potency, µM, inactives show largest response in the series, negative = inhibition, actives largely listed as inhibitors; hit rate 3.5% among 310,000;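 note: the enzyme is Sfp with the accession as filed and its product quenches rhodamine fluorescence; 0% = enzyme reaction without inhibitor and -100% = no enzyme wells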
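Reaction rates are the 30-min fluorescence difference (ex 525, em 598 nm) in wells containing 15 nM Sfp, 5 uM rhodamine-CoA and 12.5 uM BHQ-2-YbbR at pH 7.6 with 10 mM MgCl2.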
HP1b binding inh = HTS for Inhibitors of HP1-beta Chromodomain Interactions with Methylated Histone Tails; AID 540317, 2011; Chromobox protein homolog 1 (Homo sapiens), P83916; AlphaScreen HP1-beta / biotin-H3K9me3 peptide binding; Potency, µM (doses to about 114 µM), inactives show at the highest dose activity change, negative = inhibition, actives largely listed as inhibitors; hit rate 0.56% among 390,000; note: nearly all actives have a fitted effect of over 70% in size
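HP1-beta protein (50 nM final) preincubated 30 min at room temperature with biotinylated H3(1-18)K9me3 peptide (50 nM) in PBS pH 7.4, 0.01% Tween-20, then compound added for 30 min. AlphaScreen streptavidin donor/nickel chelate acceptor beads (10 ug/mL final), 30 min dark, luminescence read.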
G9a block = qHTS Assay for Inhibitors of Histone Lysine Methyltransferase G9a. Potency, µM (doses to about 102 µM), for inactives: at the top dose activity, negative = inhibition, usual class: inhibitors. G9a H3K9 monomethylation, AlphaScreen, 2 h. hit rate 8.8% among 350,000; note: % is set by controls: 0 for no effect and ±100 for the full control effect; nearly all actives have a fitted effect of over 75% in size
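Chemiluminescent proximity detection of H3K9 monomethylation, read after 10 min bead incubation in the dark. Reaction: 20 nM G9a, 500 nM biotin-H3K9 peptide, 20 uM SAM cofactor, 2 h, room temperature, following 15 min enzyme-compound preincubation.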
JMJD2A Tudor = qHTS Assay for Inhibitors of JMJD2A-Tudor Domain; AlphaScreen JMJD2A-Tudor / H3K4me3 peptide binding; Potency, µM (series often up to 114 µM), inactives show at the top dose activity change, negative = inhibition, actives largely listed as inhibitors; hit rate 4.4% among 390,000; note: % is set by controls: 0 for no effect and ±100 for the full control effect; nearly all actives have a fitted effect of over 50% in size
BAZ2B inh = qHTS Assay for Inhibitors of BAZ2B; AlphaScreen BAZ2B-H3K14Ac peptide displacement; Potency, µM (highest dose often 114 µM), for inactives: at the top dose activity change, negative = inhibition, hits mostly inhibitors; hit rate 4.4% among 360,000; AID 504333, 2011; note: % is set by controls: 0 for no effect and ±100 for the full control effect; nearly all actives have a fitted effect of over 60% in size
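Multi-concentration screen (max 110 uM) measuring displacement of acetylated histone H3 peptide from BAZ2B by AlphaScreen, using 50 nM protein, 50 nM peptide and 10 ug/mL streptavidin donor plus Ni-chelate acceptor beads.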
L3MBTL1 block = qHTS Assay for the Inhibitors of L3MBTL1 | Potency, µM (highest dose often 57.1 µM), for the others: at the highest dose activity, negative = inhibition, usual class: inhibitors | hit rate 0.66% among 230,000 | Lethal(3)malignant brain tumor-like protein 1 (Homo sapiens), Q9Y468 | AlphaScreen L3MBTL1–H3K9me1 peptide binding | AID 485360, 2010; note: % is set by controls: 0 for no effect and ±100 for the full control effect; nearly all actives have a fitted effect of over 60% in size
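AlphaScreen proximity signal between nickel-chelate acceptor and streptavidin donor beads (final 10 ug/mL) reports binding of 50 nM L3MBTL1 to 75 nM biotin-H3 K9me1 peptide; complex incubated with compounds 30 min at room temperature; cefsulodin titration as control.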
Active calls of the source: *; ? = inconclusive; · = no result given; [ ] = another dose, or the depositor's remark. Hits are enriched below; roughly 12% of the tested compounds scored in any of these assays. Calls come from the whole dose curve; as a rule, active = well fitted curve in the direction sought with a large enough effect; inconclusive = small, poorly fitted or top-dose-only effect, or another doubt; inactive = no such curve, though single readings can be large; an effect the other way counts as inactive or inconclusive. Potency is the fitted concentration of half-maximal effect.

SMILES	Sfp PPTase inh	HP1b binding inh	G9a block	JMJD2A Tudor	BAZ2B inh	L3MBTL1 block
CC1CCC(C(C)C)C(OC(=O)Cn2c(-c3ccc(F)cc3)[n+](C)c3ccccc32)C1 (stereo not drawn)	-8.8%	7.4%	25.1µM*	-17.8%	10.0%	6.6%
COc1ccc(C(C)=O)cc1COC(=O)c1cc2ccccc2cc1O	14.0%	-13.0%	44.7µM*	-18.7%	-2.3%	·
CCC(CO)Oc1cc(NCc2cccc(O)c2)c2ncn(C(C)C)c2c1 (stereo not drawn)	·	9.9%	·	-26.2%	·	-3.3%
CCn1c2ccccc2c2cc(NC(=O)CN(C)CC(=O)Nc3ccc(N4CCOCC4)cc3)ccc21	14.8%	-16.9%	39.8µM*	?	28.2µM*	-9.1%
COc1ccc(CNc2ncnc3ccc(-c4ccc(C(=O)N(C)C)cc4)cc23)c(OC)c1	-6.3%	·	-8.2%[0.501 µM]	·	·	·
Cc1ccc(C2CCN(C(=O)c3cnn(-c4ccc(C)c(C)c4)c3C3CCN(C(=O)OC(C)(C)C)CC3)C2)cc1 (stereo not drawn)	·	32.0%	-29.3%[59 µM]	-19.7%	-1.7%[57.1 µM]	·
CCOc1ccc(S(=O)(=O)Nc2nc3ccccc3nc2Cl)cc1	14.9%	52.7%	6.6%	-1.7%	-0.3%	·
CCOC(=O)c1c(C)c[nH]c1C	12.4%	-9.3%	8.8%	-25.7%	-16.8%	-22.6%
O=C(Cc1n[nH]c(=O)c2ccccc12)Nc1cc(C(F)(F)F)ccc1-n1cncn1	·	14.5%	35.5µM*	-13.0%	6.3%	-1.2%
CNC(=O)CSc1n[nH]c(-c2cc(Cl)ccc2OC)n1	20.2%	21.6%	-26.8%	4.5%	-7.9%	12.1%
Cc1cc(N2CCOCC2)nc2ccc(NC(=S)N3CCN(c4ccccc4)CC3)cc12	-2.0%	19.6%	?	-22.0%	·	·
Cc1ccc(CSc2nc(-c3ccc(C(C)(C)C)cc3)nc3cc(=O)[nH]n23)cc1	·	33.8%	44.7%[59 µM]	-30.5%	?	·
C/C(=N\Nc1ccccc1[N+](=O)[O-])c1ccccc1O	12.7%	?	17.8µM*	2.82µM*	2.51µM*	?
COC(=O)c1sc2nc3c(cc2c1N)COC(C)(C)C3	?	41.9%	50.1µM*	13.7%	-3.0%	·
COc1ccc(C2CC(c3ccccc3)Oc3ccc(OC)cc32)cc1 (stereo not drawn)	3.8%	7.1%	·	?	·	·
O=C(NCc1ccco1)c1cccs1	0.2%	25.7%	39.8µM*	-9.4%	-8.8%	-12.4%
COc1cc(NC(=O)CSc2nncn2C)c(C)cc1[N+](=O)[O-]	5.0%	25.7%	8.7%	-9.7%	-4.1%	2.6%
Cc1cc(C(=O)NN=C2CCCC2)c2ccccc2n1	·	6.1%	-23.3%	11.2µM*	-5.8%	-2.8%
CCOC(=O)c1c(C)oc2ncnc(N3CCN(c4cccc(Cl)c4)CC3)c12	·	36.7%	-17.9%[59 µM]	-9.3%	-32.8%	·
CCC(C)NC(=S)Nc1ccc2nc(N3CCN(CC)CC3)cc(C)c2c1 (stereo not drawn)	15.3%	12.5%	?	-28.1%	-25.0%	·
CC(C)C(NC(=O)c1ccccc1F)C(=O)NCc1ccccc1 (stereo not drawn)	15.6%	-3.6%	5.8%[59 µM]	39.8µM*	0.2%	·
CCNc1ccc(C(=O)OCC)cc1NC(=O)c1cccc(S(=O)(=O)N(C)c2ccccc2)c1	11.9%	3.2%	-50.4%[59 µM]	-21.8%	-5.7%	-4.8%
O=C(NCCCN1CCCC1)C1CCN(C(=O)c2cc3sccc3n2Cc2ccc(F)cc2)CC1	-8.2%	16.3%	50.1µM*	-18.9%	?	·

From PubChem BioAssay
